Most compounds without a hit are left out; they make up all but 6.3% or so of the library.
MPTP block: permeability transition pore inhibition; AID 602449; isolated mouse mitochondria, Ca2+ swelling absorbance, 30 min; inhibition, % at 10 µM; 1.4% of 360,000 active;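 active = inhibition of 50% or more, scaled per plate between neutral and stimulator controls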;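 also: 0% = DMSO wells given calcium and 100% = 1 mM EGTA wells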
Mdm2-MdmX inh: disrupts the human Mdm2-MdmX interaction | SaOS-2 split-luciferase Mdm2/MdmX complementation, luminescence | inhibition, % at 8 µM | 3% of 330,000 active | AID 485346;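 active = inhibition of at least 50% at 8 µM in the primary screen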
Target sequence (O15151 whole entry, looked up): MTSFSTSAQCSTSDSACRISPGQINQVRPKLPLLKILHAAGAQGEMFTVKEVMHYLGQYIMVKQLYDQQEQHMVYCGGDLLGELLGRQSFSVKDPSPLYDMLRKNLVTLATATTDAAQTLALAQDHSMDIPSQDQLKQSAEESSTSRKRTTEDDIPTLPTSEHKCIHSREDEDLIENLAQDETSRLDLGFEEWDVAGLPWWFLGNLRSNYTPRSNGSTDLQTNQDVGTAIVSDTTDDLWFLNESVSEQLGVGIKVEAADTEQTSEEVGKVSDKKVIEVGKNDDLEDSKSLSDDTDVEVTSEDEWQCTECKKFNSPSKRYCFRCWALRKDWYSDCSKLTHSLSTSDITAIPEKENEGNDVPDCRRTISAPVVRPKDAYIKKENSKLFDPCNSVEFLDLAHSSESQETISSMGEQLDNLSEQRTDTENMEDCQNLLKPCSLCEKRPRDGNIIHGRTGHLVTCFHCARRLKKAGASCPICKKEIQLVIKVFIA
Target sequence (Q00987 whole entry, looked up): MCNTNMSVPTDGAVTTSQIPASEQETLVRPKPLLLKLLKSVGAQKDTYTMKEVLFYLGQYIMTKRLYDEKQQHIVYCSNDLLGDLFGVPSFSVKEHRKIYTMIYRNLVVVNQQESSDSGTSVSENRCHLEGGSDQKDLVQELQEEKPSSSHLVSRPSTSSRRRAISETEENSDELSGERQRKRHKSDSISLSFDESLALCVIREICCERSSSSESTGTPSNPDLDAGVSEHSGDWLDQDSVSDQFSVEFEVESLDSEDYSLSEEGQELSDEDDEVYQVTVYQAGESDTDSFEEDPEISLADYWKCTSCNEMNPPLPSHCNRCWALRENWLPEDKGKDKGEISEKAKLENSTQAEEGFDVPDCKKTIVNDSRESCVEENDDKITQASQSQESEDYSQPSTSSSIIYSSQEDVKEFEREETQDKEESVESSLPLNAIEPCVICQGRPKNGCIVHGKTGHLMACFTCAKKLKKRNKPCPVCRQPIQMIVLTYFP
TIM10 inh: growth inhibitors of TIM10 yeast strain; 1.4% of 330,000 active; inhibition, % at 10 µM; S. cerevisiae TIM10 strain growth, BacTiter-Glo luminescence, 24 h;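 active = inhibition of 40% or more at the single tested concentration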;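 also: wild-type TIM10 isogenic control strain grown at permissive 25 °C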
tim23-1 inh: inhibits growth of tim23-1 mutant yeast; S. cerevisiae tim23-1 growth, BacTiter-Glo luminescence, 24 h; inhibition, % at 20 µM; 1.3% of 330,000 active; AID 463212;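 active = growth inhibition of the mutant yeast at or above 50%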;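 also: temperature-sensitive mutant grown at 25 °C; plate controls were DMSO-treated mutant yeast for no effect and medium wells lacking yeast for full effect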
tim10-1 inh: tim10-1 yeast growth inhibition; S. cerevisiae tim10-1 ts strain growth, BacTiter-Glo, 24 h; inhibition, % at 20 µM; 2.2% of 330,000 active; AID 463190;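 active = inhibition of at least 40%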;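 also: mutant grown at 25 °C; 0% = DMSO wells with yeast and 100% = wells holding no yeast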
Mdm2 MdmX conf: confirmation of human Mdm2/MdmX interaction inhibitors. Mdm2-MdmX binding, luminescent assay. shares compounds with Mdm2-MdmX inh. inhibition, % at 8 µM. 55% of 10,000 active; in the data active = inhibition above about 40%
FLuc counter: full-length luciferase inhibition in Mdm2/MdmX counter-screen; SaOS-2 full-length luciferase counterscreen, luminescence; shares compounds with Mdm2-MdmX inh; 77% of 6,200 active; inhibition, % at 8 µM;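 active = mean inhibition at 8 µM reaching about 37%, which flags the compound as non-specific, limit read from the data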;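 also: p53-null SaOS-2 cells with luciferase driven by a doxycycline-inducible promoter; compound on cells about two nights before reading with doxycycline added after day one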
Rh123 counter: membrane potential counter-screen of mitochondrial pore inhibitors; shares compounds with MPTP block; isolated mitochondria, Rhodamine 123 fluorescence; inhibition, % at 10 µM; 78% of 5,000 active; AID 624504; in the data active = inhibition above about 22%;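 also: 0% = DMSO vehicle and 100% = positive control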
MPTP abs DR: MPTP inhibition, dose response swelling confirmation. shares compounds with MPTP block. isolated mitochondria swelling, absorbance. IC50, µM. 58% of 780 active; in the data active = IC50 below about 20 µM
MPTP cs DR: counter-screen for mitochondrial permeability transition pore inhibitors, dose response | shares compounds with MPTP block | isolated mitochondria counterscreen, fluorescence read-out | IC50, µM | 49% of 780 active; in the data active = IC50 below about 80 µM
* marks the source's active call; other numbers are inactive results; / = no result shown.

SMILES	MPTP block	Mdm2-MdmX inh	TIM10 inh	tim23-1 inh	tim10-1 inh	Mdm2 MdmX conf	FLuc counter	Rh123 counter	others
O=C(Nc1ccc(Cl)cc1)Nc1nc(-c2ccccc2O)cs1	99*	27	2	-18	-10	/	/	67*
CCOc1cc(CNCc2ccccc2)ccc1OCc1ccc(Cl)cc1	68*	55*	6	39	-8	22	/	73*
COc1ccccc1N(Cc1ccccc1)S(=O)(=O)c1cccc(C(=O)NC2CC(C)(C)NC(C)(C)C2)c1	84*	97*	2	-6	1	64*	72*	-18	MPTP abs DR=7.6*;MPTP cs DR=>80
Cc1ccc(S(=O)(=O)Nc2nc3ccccc3nc2Nc2cccc(S(=O)(=O)N3CCCC3)c2)cc1	82*	53*	12	17	8	51*	93*	41*
CC/C(=C(\c1ccc(O)cc1)c1ccc(OCCN(C)C)cc1)c1ccccc1	103*	93*	29	-2	-18	38	61*	-11
CCCCCCCn1c(=N)n(CC(=O)c2ccco2)c2ccccc21	83*	63*	0	4	16	16	/	41*
Cc1ccc(N(CC(=O)NCCc2ccc(F)cc2)S(=O)(=O)c2ccc(Cl)c([N+](=O)[O-])c2)c(C)c1	68*	100*	-46	-22	-36	7	/	70*
CC(C)COCC(CN(Cc1ccccc1)c1ccccc1)N1CCCC1 (configuration not stated)	92*	60*	20	12	38	34	/	-5	MPTP abs DR=14*;MPTP cs DR=44*
COc1ccc(C(C(=O)NC(C)(C)C)n2c(-c3ccc(-c4ccccc4)cc3)nc3ccccc32)cc1 (configuration not stated)	1	/	/	/	/	/	/	/
CC(C)(C)NC(=O)CN(c1cccc([N+](=O)[O-])c1)S(=O)(=O)c1ccccc1	0	22	-7	8	10	/	/	/
CNC(=O)C[C@H]1C(=O)N(Cc2ccccc2)C[C@@H]1C	1	/	/	/	/	/	/	/
CCCNC(=O)c1cc(C2CCCN(C(=O)c3ccc4ccccc4c3)C2)on1 (configuration not stated)	0	/	/	/	/	/	/	/
Cc1nnsc1-c1onc(C)c1C(=O)Nc1cc(Cl)cc(Cl)c1	84*	76*	7	-5	5	16	/	79*
Cc1ccc(NC(=O)c2ccc(-c3cc(Cl)ccc3Cl)o2)c(C)c1	-2	/	/	/	/	/	/	/
c1ccc(CNc2nc(N3CCN(Cc4ccccc4)CC3)nc3ccccc23)cc1	53*	81*	24	15	6	25	/	81*
O=C(Nc1ccc(Cl)cc1Cl)NC1CCN(S(=O)(=O)c2ccc(F)cc2)CC1	96*	51*	-15	-2	-6	42*	59*	89*
CCS(=O)(=O)N1CCC2(CC1)OCCN2S(=O)(=O)c1ccc(OC)cc1	-2	10	-2	5	-8	/	/	/
CC(C)(C)C(=O)NC(=S)NNC(=O)c1ccc(-c2ccccc2)cc1	94*	57*	-31	49	8	46*	29	23*
Cc1ccc(/C=N/Nc2ccnc3cc(Cl)ccc23)c(C)c1	64*	100*	13	3	9	29	/	92*
COc1cc(OC)c2ccc(=O)oc2c1C(CCN1CCCC1)c1ccc(N(C)C)cc1 (configuration not stated)	-1	3	9	12	-13	/	/	/
Cc1ccc2nc(C3CCCN(C(=S)Nc4ccccc4C)C3)[nH]c2c1 (configuration not stated)	2	21	-11	1	-5	/	/	/
CCN(CC)S(=O)(=O)c1cccc(NC(=O)Nc2cccc(C(F)(F)F)c2)c1	87*	68*	18	12	39	93*	52*	69*
O=C(Cc1nc2ccccc2[nH]1)c1cccc([N+](=O)[O-])c1	91*	87*	1	21	17	77*	39*	79*
CN1CCN(c2ccc3c(c2)OC[C@@H](Cc2ccccc2)NS3(=O)=O)CC1	0	/	/	/	/	/	/	/
COc1ccc(-c2csc(N(CCCN(C)C)C(=O)c3ccccc3C)n2)cc1	-3	50	10	29	28	/	/	/
SMILES	MPTP block	Mdm2-MdmX inh	TIM10 inh	tim23-1 inh	tim10-1 inh	Mdm2 MdmX conf	FLuc counter	Rh123 counter	others
O=C(Nc1ccc([N+](=O)[O-])cc1)Nc1ccon1	58*	66*	10	-3	-3	67*	73*	99*
COc1ccc(C(=S)N2CCOCC2)cc1OC(=O)c1ccc([N+](=O)[O-])cc1	1	20	2	24	18	/	/	/
O=C(NC(NC(=S)Nc1ccccc1Cl)C(Cl)(Cl)Cl)c1cccc(Cl)c1 (configuration not stated)	77*	97*	1	-14	8	95*	22	62*
C(=N\Nc1nc2ccccc2[nH]1)/c1ccccn1	-2	/	/	/	/	/	/	/
O=c1c2ccccc2sn1-c1ccc(Cl)cc1Cl	18	/	/	/	/	/	/	/
COc1ccc(-c2cc3c(=O)n(CC(=O)NCc4cccnc4)nc(C)n3n2)cc1	0	-25	-7	12	15	/	/	/
COc1ccccc1NS(=O)(=O)c1cccc(NC(=O)Nc2ccc(Cl)cc2)c1	83*	94*	4	9	4	43*	69*	72*
CC(=O)c1ccccc1NC(=O)COC(=O)C1=NN(c2ccccc2)C(=O)CC1	0	5	-8	-1	-7	/	/	/
Cc1ccccc1NC(=O)C1C(=O)Nc2ccccc2C(=O)N1Cc1ccccc1 (configuration not stated)	0	/	/	/	/	/	/	/
CO/N=C(\c1nonc1N)N1CCN(c2ccc([N+](=O)[O-])cc2Cl)CC1	14	-8	8	16	25	/	/	/
CC(C)NCC(O)Cn1c2c(c3ccccc31)CCc1c-2cnn1-c1ccccc1 (configuration not stated)	87*	98*	10	-17	20	74*	12	-17
O=[N+]([O-])c1ccccc1N/N=C\c1ccccc1Cl	1	-128	9	3	27	/	/	/
C(=N\Nc1nc2ccccc2[nH]1)/c1ccc2c(c1)OCCO2	0	-75	14	13	-7	/	/	/
COc1ccc(NC(=O)c2c(Nc3ccccc3)sc(C(=O)c3ccc(F)cc3)c2N)cc1	92*	62*	-3	-18	21	19	/	83*

Assay outcomes: PubChem, Sanford-Burnham Center for Chemical Genomics
